This is a sample that favours compounds with a hit; in the whole collection about 3.8% have one here.
ERa SRC1 pot = enhancers of ERα–SRC-1 coactivator binding, primary screen, biochemical, TR-FRET, ERα LBD, low estradiol; 86,000 compounds, 1.3% hits; coactivator binding (% of control), % at 25.6 µM; Estrogen receptor (Homo sapiens), P03372; TR-FRET ERalpha-LBD/SRC-Cy5 coactivator binding, 2 h; 100 = basal binding, no effect; AID 639, 2007; in the data active = activity above about 200%;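 note: binding measured in presence of low estradiol as agonist stimulus; 0% = peptide alone without receptor and 100% = receptor with peptide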
DAT uptake mod = changed hDAT dopamine uptake under cocaine IC80, either direction, primary screen, cocaine antagonist project, cell-based, LLC-PK1 hDAT, [14C]-dopamine uptake, MLSMR. LLC-PK1 hDAT cells, [14C]-dopamine uptake with cocaine IC80; actives deviate in either direction. 110,000 compounds, 1.3% hits. AID 449768, 2010. Sodium-dependent dopamine transporter (Homo sapiens), Q01959. B-score at 10 µM;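 active = Z score or B-score, a plate-position-corrected score, falls beyond the plate's 99.7% confidence bounds, in either direction; inactive = both scores lie inside the 99.7% bounds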;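 note: scored against the spread of the other compound wells on the same plate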
Target sequence (Q01959 whole entry, looked up): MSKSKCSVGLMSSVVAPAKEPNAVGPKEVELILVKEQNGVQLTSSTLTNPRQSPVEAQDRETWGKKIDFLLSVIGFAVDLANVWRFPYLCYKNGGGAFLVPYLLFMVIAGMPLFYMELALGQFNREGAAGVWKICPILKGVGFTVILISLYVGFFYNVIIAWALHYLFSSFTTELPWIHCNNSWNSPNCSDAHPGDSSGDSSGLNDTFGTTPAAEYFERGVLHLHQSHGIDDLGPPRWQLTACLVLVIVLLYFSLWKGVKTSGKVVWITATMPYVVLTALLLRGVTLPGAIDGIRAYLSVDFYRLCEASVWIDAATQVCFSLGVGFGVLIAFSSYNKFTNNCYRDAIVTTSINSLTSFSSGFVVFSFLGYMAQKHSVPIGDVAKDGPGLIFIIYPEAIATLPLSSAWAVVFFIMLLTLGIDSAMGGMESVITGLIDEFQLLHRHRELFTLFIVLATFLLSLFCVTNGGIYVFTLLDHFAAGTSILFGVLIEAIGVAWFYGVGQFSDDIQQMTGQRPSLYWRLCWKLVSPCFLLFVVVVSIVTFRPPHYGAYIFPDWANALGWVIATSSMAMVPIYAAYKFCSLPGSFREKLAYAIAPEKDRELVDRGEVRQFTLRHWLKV
MT1-MMP txn act = MT1-MMP promoter reporter activation – cell-based, luciferase luminescence, primary screen | 86,000 compounds, 0.16% hits | HT1080 MT1-MMP promoter luciferase reporter, overnight; hits give high values | activation factor at 10 µM | AID 750, 2007;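 active = activation factor of at least 2 for MT1-MMP transcription at 10 µM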
ERb SRC1 inh = inhibitors of ERβ-SRC1 coactivator interaction, primary screen, biochemical, TR-FRET, ERβ LBD, SRC-1 peptide. Estrogen receptor beta (Homo sapiens), Q92731. TR-FRET ER-beta LBD / SRC1-Cy5 peptide binding; receptor agonist-loaded with 1 µM estradiol. inhibition, % at 25.6 µM. 86,000 compounds, 1.3% hits;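 active = compounds whose percent inhibition of the receptor-coactivator binding signal exceeds about 50% in the single-dose screen, limit read from the data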;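 note: 0% = receptor plus peptide wells without compound and 100% = peptide-only wells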
ERa coact inh = ERα–SRC-1 coactivator interaction inhibitors, primary screen, biochemical, TR-FRET, ERα LBD, estradiol-bound; Estrogen receptor (Homo sapiens), P03372; TR-FRET ER-alpha LBD / SRC-1 peptide; inhibition, % at 25.6 µM; 86,000 compounds, 1.7% hits; in the data active = inhibition above about 50%;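 note: 0% = receptor plus peptide control and 100% = peptide only without receptor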
Starred values were filed as active, the others as inactive; · = no result given; [ ] = dose if it differs, or a comment.

SMILES	ERa SRC1 pot	DAT uptake mod	MT1-MMP txn act	ERb SRC1 inh	ERa coact inh
O=C(CC1Sc2ncnn2C1=O)Nc1ccccc1 (stereo not drawn)	83.0	-0.248	·	1.4	-0.2
CCCc1nc2ccccc2c(=O)n1/N=C/c1ccc(O)cc1O	85.5	-8.77*	1.1	9.6	3.3
COC(=O)[C@@]1(Cc2ccc(F)cc2)[C@H]2c3cc(C(=O)N(C)C)n(Cc4nc5ccccc5[nH]4)c3C[C@H]2CN1C(=O)c1ccccc1	·	1.25	1.2	·	·
COc1cccc(-c2nc(NC(C)C)c3ccccc3n2)c1O	109.7	2.32	1.2	6.0	-4.2
Cc1nc2ccc(S(=O)(=O)NCC(=O)NCc3ccc4c(c3)OCO4)cc2s1	97.3	-0.213	1	0.7	6.5
Cc1ccc(Cn2nnc3c(=O)[nH]c(C4CCN(C(=O)Cc5cccs5)CC4)nc32)cc1	106.5	3.37*	1.1	-12.1	-28.0
CCC1=C2CC[C@H]3C(=O)NC(=O)[C@H]3[C@H]2[C@@]2(Cc3ccccc3)C(=NCc3ccccc3)OC(=O)N2C1=O	·	·	1.2	·	·
O=C(Nc1nc(-c2ccccc2)cs1)c1ccc(Br)o1	·	-0.958	1.3	·	·
COc1cc(/C=N/N2CCN(C3c4ccccc4-c4ccccc43)CC2)ccc1O	·	-1.76*	·	·	·
Cc1ccc2oc(=O)c3cc(C(=O)N4CCN(c5ncccn5)CC4)sc3c2c1	141.6	·	1	29.1	74.2*[fluorescence artefact?]
COc1ccc(C(=O)CSc2nnc(-c3ccc(S(=O)(=O)N4CCOCC4)cc3)o2)cc1	470.0*[fluorescence artefact?]	-1.27	1.1	18.1	-5.8
COC(=O)c1ccc(C(NC(=O)OCc2ccccc2)/C(C)=C/[C@@H](C)C(=O)N[C@@H](CO)Cc2ccccc2)cc1 (stereo partly drawn)	·	·	1.1	·	·
CCCc1[nH]nc2c1C(c1ccc(OC)c(Cn3nnc4ccccc43)c1)C(C#N)=C(N)O2 (stereo not drawn)	82.5	3.63*	1	16.4	-1.7
CCOC(=O)/C(C#N)=C1/SC(CC)C(=O)N1c1ccc(C)cc1 (stereo not drawn)	112.6	-2.8*	1.1	13.8	-7.2
CCOC(=O)CCn1c(=O)c2c(nc(Br)n2Cc2ccccc2)n(C)c1=O	119.3	1.6	1.2	0.7	-4.4
CC(=O)c1cccc(NC(=O)CN(c2ccccc2)S(C)(=O)=O)c1	710.8*[fluorescence artefact?]	-1.51	1.2	47.5	27.6
O=C(Nc1nc(-c2ccncc2)cs1)c1ccco1	-0.6	-0.914	1.4	49.2	98.0*[fluorescence artefact?]
O=C(CSc1nnc(-c2cccnc2)o1)Oc1ccccc1	·	0.207	1.1	·	·
O=C(Nc1ccc(F)cc1F)c1cc2ncc(Br)cn2n1	99.0	-0.85	1.1	44.3	39.1
COC(=O)c1ccc(C(NC(=O)OCc2ccccc2)/C(=C/[C@@H](C)C(=O)Nc2ccccc2)C(F)(F)F)cc1 (stereo partly drawn)	·	·	1.1	·	·
CC(=O)Nc1ccccc1Nc1nc(NCCO)nc(N2CCCC2)n1	·	-0.0162	·	·	·
C[C@@H](Oc1ccccc1)c1nnn(Cc2ccccc2)c1-c1c([C@@H](C)Oc2ccccc2)nnn1Cc1ccccc1	·	-0.393	·	·	·
COC(=O)c1sc2nc(-c3ccco3)ccc2c1N	66.5	0.329	1	73.2*	54.3*
O=C(Nc1ccccc1N1CCOCC1)c1cc(-c2ccco2)nc2ccccc12	40.3	1.29	·	79.0*	86.9*[fluorescence artefact?]
CC1CCC(n2c(=S)[nH]c3ccccc3c2=O)CC1 (stereo not drawn)	218.4*[fluorescence artefact?]	-0.0444	1	18.4	-9.0
SMILES	ERa SRC1 pot	DAT uptake mod	MT1-MMP txn act	ERb SRC1 inh	ERa coact inh
O=C(CCSc1nnc2scc(-c3ccccc3)n12)Nc1nc(-c2ccccc2)ns1	186.2	-0.754	1.3	6.0	1.2
O=C(COC(=O)COc1ccc(Nc2ccccc2)cc1)NCc1ccco1	68.8	0.857	1.4	52.0*[fluorescence artefact?]	30.1
CCN(CC)C(=O)C1CCCN(c2ncnc3c2cnn3-c2cccc(C)c2)C1 (stereo not drawn)	100.7	3.28*	0.9	-6.0	-0.6
CCCCCCNC(=O)N[C@@H](C(=O)NCCC[C@H]1CN2C(=NC[C@@H]2Cc2ccccc2)N1CCc1cccc(OC)c1)C(C)C	·	-2.99*	·	·	·
COC(=O)[C@@H]1C[C@H]1[C@@H](NC(=O)c1cccnc1)c1ccccc1	·	·	1.2	·	·
COC(=O)C1=C(C(=O)OC)[C@@H]2N(C)c3ccccc3[C@@]23C[C@@H](C(=O)OC)N(C(=O)c2ccc(Br)cc2)C3=N1	·	-0.15	·	·	·
O=C(c1ccccc1)c1c[nH]c(C(=O)NCCCn2ccnc2)c1	·	-0.00532	·	·	·
CC(=O)N(C(C)=O)c1c(C#N)c(C)n(-c2ccccc2)c1C(=O)c1ccccc1	93.5	-0.646	0.9	-4.5	67.7*
CC(NC(=O)c1cc2c(=O)n(C)c3ccccc3c2n1C)c1ccc2c(c1)OCCO2 (stereo not drawn)	276.6*[fluorescence artefact?]	0.312	1	5.8	18.7
O=c1ccn(Cc2ccccc2)c(=O)n1Cc1ccccc1	110.3	2.79*	1.1	-4.0	2.0
COc1ccc(-c2nnc(SCC(=O)c3[nH]c(C)c(C(C)=O)c3C)o2)cc1	274.9*	-0.87	1.1	31.6	21.9
N#Cc1cc2cc3c(cc2nc1SCC(=O)OC1CCCCC1)OCO3	231.0*[fluorescence artefact?]	0.204	1.5	42.6	32.4
COCCN=C1OC(=O)N2C(=O)C3=C4[C@@H](C[C@H]5C(=O)N(CC(=O)OC)C(=O)[C@H]5[C@H]4[C@@]12Cc1ccccc1)[C@H]1C(=O)N(CC(=O)OC)C(=O)[C@H]1[C@H]3C	·	·	1.2	·	·
COC(=O)c1ccc(C23CC4(C2)[C@H](CN(C)[C@@H]4c2ccccc2)C3c2ccc(Cl)nc2)cc1 (stereo partly drawn)	·	-0.764	1	·	·
COc1ccc(-n2c(SCCC#N)nnc2-c2cc(Cl)ccc2OC)cc1Cl	398.6*[fluorescence artefact?]	0.289	1.1	45.6	47.1
O=C(O)C1=C[C@H](c2ccc(C(F)(F)F)cc2)C[C@H](OCCCCO)O1	·	-0.00773	·	·	·
C/C(N)=C(/C#N)C(=O)CSc1nnc(-c2ccc(OC(F)F)cc2)o1	57.8	-0.461	1.5	62.4*	56.4*
COC(=O)C1=C(CCc2ccccc2)NC(=O)NC1c1cccc([N+](=O)[O-])c1 (stereo not drawn)	·	·	1.1	·	·
Cc1ccc(S(=O)(=O)/N=C(/Nc2c(C)n(C)n(-c3ccccc3)c2=O)c2ccc(Cl)cc2)cc1	·	5.56*	·	·	·
CCNC(=S)N/N=C/c1ccc(OCC(=O)Nc2ccc(C)cc2)cc1	·	-2.92*	·	·	·
Cc1cccc(-c2nnc(SCC#N)n2-c2cccc(Cl)c2)c1	130.9	0.209	1	-8.2	5.3
Cc1ccccc1COCCN1CCN(S(=O)(=O)c2ccccc2)CCC1=O	·	-0.0997	·	·	·
Cc1ccc(Cl)cc1N1CCN(C(=O)CCC(=O)O)CC1	109.5	-3.04*	1	-11.9	-4.5
CCC(C)Nc1nc(-c2cccc(OC)c2O)nc2ccccc12 (stereo not drawn)	81.2	3.66*	1.2	9.8	9.0
C1CN(CC23CC4CC(CC(C4)C2)C3)CCO1	92.0	0.745	1.3	1.7	-3.0
O=C(Nc1ccccc1)c1sc2cc(C(F)(F)F)cnc2c1-c1cccs1	209.8*[fluorescence artefact?]	0.0481	0.8	17.4	18.5

Screens as filed in PubChem.
